# Source: PubChem
# APE1 inh: qHTS Assay for Inhibitors of the Human Apurinic/apyrimidinic Endonuclease 1 (APE1) | DNA repair nuclease/redox regulator APEX1 (Homo sapiens), P27695 | recombinant APE1, TAMRA/BHQ-2 abasic DNA cleavage fluorescence | Potency, µM (titrated, usually from 65.8 µM), for inactives: top-dose activity change, negative = inhibition, usual class: inhibitors | hit rate 0.35% among 350,000 | AID 2517, 2012;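 also: plate controls were vehicle for no effect and reference inhibitor for full effect; nearly all actives have a fitted effect of over 55% in size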
#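 Readout is kinetic fluorescence (ex 525, em 598 nm) from cleavage of 50 nM TAMRA/BHQ-2 THF abasic duplex by 0.75 nM APE1, compound added 15 min beforehand at RT.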
# BLM helicase inh: qHTS Assay for Inhibitors of Bloom's syndrome helicase (BLM) | AID 2528, 2010 | hit rate 0.2% among 350,000 | RecQ-like DNA helicase BLM (Homo sapiens), P54132 | Potency, µM (series often up to 56.1 µM), inactives show at the highest dose activity change, negative = inhibition, hits mostly inhibitors | recombinant BLM DNA unwinding, fluorescence dequenching;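 also: plate controls were vehicle for no effect and no enzyme for full effect; nearly all actives have a fitted effect of over 35% in size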
# TDP1 block: qHTS Assay for Inhibitors of Tyrosyl-DNA Phosphodiesterase (TDP1); recombinant TDP1, AlphaScreen DNA substrate cleavage; Potency, µM (series often up to 130 µM), for the others: top-dose activity change, negative = inhibition, actives largely listed as inhibitors; hit rate 0.28% among 350,000; also: nearly all actives have a fitted effect of over 40% in size
#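 Compounds were preincubated with Tdp1 (1 nM final) for 15 min at room temperature before substrate (15 nM final) started a 5 min reaction; beads (10 ug/ml final) were then added for 10 min before AlphaScreen detection.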
# KAT2A inh: qHTS Assay for Inhibitors of GCN5L2 | Potency, µM (titrated, usually from 58.9 µM), for inactives: at the top dose activity change, negative = inhibition, most hits filed as inhibitors | hit rate 0.21% among 390,000 | AID 504327, 2011 | GCN5L2 HAT assay, ThioGlo1 CoA-SH fluorescence | Histone acetyltransferase KAT2A (Homo sapiens), Q92830
#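 Titration-based screen in which CoA formation is detected via maleimide probe ThioGlo1 (50uM) turning fluorescent on thiol reaction; substrates H3(1-25) 75uM and acetyl-CoA 70uM, GCN5L2 20nM, 20 min incubation at room temperature.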
# RECQ1 inh: qHTS Assay for Inhibitors of RecQ-Like Dna Helicase 1 (RECQ1) | RECQ1 DNA unwinding, red fluorescence kinetic read | Potency, µM (series often up to 57.3 µM), without a hit: at the highest dose activity, negative = inhibition, actives largely listed as inhibitors | hit rate 0.54% among 240,000;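 also: plate controls were vehicle for no effect and no enzyme for full effect; nearly all actives have a fitted effect of over 30% in size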
# Target sequence (P46063 whole entry, looked up): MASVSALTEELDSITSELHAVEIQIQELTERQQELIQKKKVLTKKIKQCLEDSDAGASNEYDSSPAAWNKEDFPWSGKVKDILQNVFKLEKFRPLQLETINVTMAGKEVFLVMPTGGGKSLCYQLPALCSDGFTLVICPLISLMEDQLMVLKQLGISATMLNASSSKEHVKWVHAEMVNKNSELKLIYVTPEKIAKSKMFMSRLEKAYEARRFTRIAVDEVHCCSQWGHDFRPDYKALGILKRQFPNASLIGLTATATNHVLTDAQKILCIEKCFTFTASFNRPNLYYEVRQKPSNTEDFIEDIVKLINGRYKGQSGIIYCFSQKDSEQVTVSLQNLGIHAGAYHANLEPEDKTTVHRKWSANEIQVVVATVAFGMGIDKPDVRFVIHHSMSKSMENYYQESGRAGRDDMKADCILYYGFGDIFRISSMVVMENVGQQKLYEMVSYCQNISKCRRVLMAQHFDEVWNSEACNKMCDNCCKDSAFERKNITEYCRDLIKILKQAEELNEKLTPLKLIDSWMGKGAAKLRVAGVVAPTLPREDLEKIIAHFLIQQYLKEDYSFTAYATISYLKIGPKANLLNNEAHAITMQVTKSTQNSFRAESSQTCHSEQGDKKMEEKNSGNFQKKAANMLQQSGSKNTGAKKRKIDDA
#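 50 nM RECQ1T1 preincubated 15 min with compound in Tris pH 8.0 buffer with MgCl2, DTT, Tween-20 and 2.5 ug/ml poly(dI-dC); started with 200 nM TAMRA/BHQ-2 forked duplex and 2 mM ATP. Unwinding read as fluorescence (525/598 nm), two reads 2 h apart.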
# * = called active by the depositor; i = inactive; ? = inconclusive; . = no result shown; ! = not confirmed by another sample; [ ] = another dose, or the depositor's remark. Hits are enriched below; roughly 0.87% of the tested compounds scored in any of these assays. Calls follow the shape of the dose curve; as a rule, active = well fitted curve in the direction sought with a large enough effect; inconclusive = small, poorly fitted or top-dose-only effect, or another doubt; inactive = no such curve, though single readings can be large; an effect the other way counts as inactive or inconclusive. Unless noted, % is scaled to controls: 0 for no effect and ±100 for the full control effect; potency is read from the fitted curve at half-maximal effect.
SMILES,APE1 inh,BLM helicase inh,TDP1 block,KAT2A inh,RECQ1 inh
Cc1cc(N2C(=O)c3ccccc3C2=O)no1,.,.,0%,.,.
CCCCN(C)C1=CC2=CC(=C(C#N)C#N)CCC2CC1 (configuration not stated),6%,13µM*,5%,-5%,14µM*
Cc1ccc2c(c1)N(CC(=O)NCCCc1ccccc1)C(=O)c1cccnc1O2,1%,-1%,.,40µM*,.
O=C1OC2(c3cc(I)c(O)c(I)c3Oc3c2cc(I)c(O)c3I)c2c(Cl)c(Cl)c(Cl)c(Cl)c21,13µM*,13µM*,29%,3.2µM*,10µM*
NC(=O)C1CCN(c2nc(-c3cccc4ccccc34)cs2)CC1,-16%,.,.,.,.
NCCNCCNCCN,20%,-11%,11%,0%,-12%
Cc1ccc(NS(=O)(=O)c2cc3c(cc2/C=C/c2ccccc2)NC(=O)CO3)cc1C,.,.,0%,.,.
Cc1ccc(S(=O)(=O)n2c3ccccc3c3nnc(C(=O)c4ccccc4)nc32)cc1,-3%[12.4 µM],-8%[12.4 µM],13%[21 µM],.,0%[11.5 µM]
CC/C=C\C/C=C\C/C=C\CCCCCCCC(=O)O,-35%,?,5µM*!,10µM*!,1.8µM*!
CN(C)c1ccc(NC2=C([N+](=O)[O-])CS(=O)(=O)C2)cc1,-8%,-7%,2%,0%,20µM*
O=C(O)c1cc(O)c2c(c1)[C@H]([C@H]1c3cc(C(=O)O)cc(O)c3C(=O)c3c(O[C@@H]4O[C@H](CO)[C@@H](O)[C@H](O)[C@H]4O)cccc31)c1cccc(O[C@@H]3O[C@H](CO)[C@@H](O)[C@H](O)[C@H]3O)c1C2=O,0.4µM*,.,.,.,.
CCCCCCCCCCCCCCCC(=O)O,.,-12%,2%,-30%,.
O=C(COC(=O)/C=C/c1ccc(Br)o1)NC1CCCCC1,-25%,.,.,-2%,.
CCCCC[C@H](O)/C=C/C1=C(CCCCCCC(=O)O)C(=O)CC1,-9%,29%,11%,-4%,10µM*!
CC(C)(C)[Si](C)(C)c1c2c(nc3ccc(OCc4ccccc4)cc13)-c1cccc(=O)n1C2,-1%,-12%,-1%,.,-11%
NNC(=O)C(C(=O)OCc1ccccc1)c1ccccc1 (configuration not stated),.,.,1%,.,.
O=c1c(O)c(-c2cc(O)c(O)c(O)c2)oc2cc(O)ccc12,0.28µM*,-27%,.,?,4.5µM*
CCN(CC(=O)Nc1c(F)cccc1F)C(=O)c1ccc2ccccc2n1,30%,.,5%,-2%,.
O=C1/C(=C\c2ccco2)SC(=S)N1c1ccc(O)cc1,4%,34%,5%,-6%,-20%
Cc1ccc(C(=O)OCC(=O)c2ccc(CC(=O)N3CCOCC3)s2)c(C)c1,?,.,50µM*,?,.
COC(=O)[C@@H]1C[C@H]1[C@@H](NC(=O)c1ccc(Br)cc1)c1ccccc1,-2%,1%,3%,.,-4%
Cc1cc(C)c2nc(C)cc(N/N=C/c3ccc(O)cc3)c2c1,?,32µM*,.,-11%,.
O.O.O.O.O.O.O.O=S(=O)([O-])[O-].[Co+2],?,8.9µM*,2%,?,16µM*
COc1ccc2c(Cl)c(-c3nnc(SCC(N)=O)n3C)sc2c1,16%,-11%,3%,-5%,i
COc1ccccc1CCNC(=O)Cn1c(=O)oc2ccccc21,-43%,-4%,18µM*,-9%,.
O=C1ON=C(c2ccccc2)/C1=C/c1ccc(-c2ccccc2[N+](=O)[O-])o1,-6%,-27%,-5%,20µM*,?
